Bioassay records as filed in PubChem BioAssay.
Lamin A splicing: LMNA splicing modulation. HeLa LMNA splicing GFP/RFP minigene ratio, 48 h. Potency, µM (top dose mostly 46.1 µM), inactives show at the highest dose ratio change, negative = inhibition, hits mostly inhibitors. 0.01% of 200,000 active; active = well fitted inhibition curve with a large enough effect in the signal ratio, with a control signal flat, not every such curve was filed as active; inconclusive = small, poorly fitted or top-dose-only effect, or effect the other way, or a change in a side signal; the % refers to the signal ratio; note: potency is the fitted concentration of half-maximal effect
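S3 HeLa cells stably expressing lamin A-EGFP splicing minigene plus DsRed2, 600 cells/well, 48 h compound exposure at 37C. Laser-scanning cytometry; analysed as GFP (500-530 nm)/RFP (575-640 nm) total intensity ratio; 0.5% DMSO vehicle.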
ALDH1A1 inh: ALDH1A1 (human) enzyme inhibition | P00352 | Potency, µM (titrated, usually from 75.3 µM), for inactives: at the top dose activity, negative = inhibition, hits mostly inhibitors | 7.3% of 220,000 active | Purified ALDH1A1, NADH fluorescence, propionaldehyde substrate;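 note: potency is the fitted concentration of half-maximal effect; plate controls were no enzyme wells and a reference inhibitor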
IMPase cell inh: IMPase inhibition in cells. P97697. CHO-M1 cells, IP1 accumulation, HTRF TR-FRET ratio. inhibition (IP1 accumulation), % at 46.1 µM. 120,000 tested, under 10 active. AID 901; active = well fitted curve in the direction sought with a large enough effect in the signal ratio, not every such curve was filed as active; inconclusive = small, poorly fitted or top-dose-only effect, or a change in a side signal; inactive = no such curve, though single readings can be large or run the other way; the % refers to the signal ratio;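 note: cells stimulated with carbachol in lithium chloride buffer; plate controls were DMSO basal wells for no effect and reference inhibitor wells for full effect; higher means more IMPase inhibition seen as more IP1 and lower FRET ratio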
Target sequence (P97697 whole entry, looked up): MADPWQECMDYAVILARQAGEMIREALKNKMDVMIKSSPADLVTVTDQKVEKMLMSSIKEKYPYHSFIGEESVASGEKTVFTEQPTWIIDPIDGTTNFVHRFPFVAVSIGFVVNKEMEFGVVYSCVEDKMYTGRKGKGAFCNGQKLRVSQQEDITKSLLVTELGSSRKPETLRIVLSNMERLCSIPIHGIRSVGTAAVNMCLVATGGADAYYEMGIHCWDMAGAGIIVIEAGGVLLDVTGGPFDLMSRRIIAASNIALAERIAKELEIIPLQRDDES
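In this qHTS, compounds (final up to 46 uM) act on CHO-M1 cells that are then activated through the M1 receptor with carbachol, in pH 7.4 buffer containing 50 mM LiCl, for 30 min. IP1 accumulation is quantified by the IP-One immunoassay.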
KinaseGlo FLuc: counter-screen: inhibitors of Kinase-Glo firefly luciferase | Q27757 | Kinase-Glo luciferase, ATP luminescence, 8 min | Potency, µM (highest dose often 38.3 µM), without a hit: at the highest dose activity change, negative = inhibition, usual class: inhibitors | 0.28% of 200,000 active | AID 1379; active = well fitted inhibition curve with a large enough effect; inconclusive = small, poorly fitted or top-dose-only effect; note: potency is the fitted concentration of half-maximal effect; nearly all actives have a fitted effect of over 60% in size
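Inhibition of Kinase-Glo luciferase light generation was assessed at 10 uM ATP in pH 7.2 imidazole buffer, with luminescence measured after eight minutes at ambient temperature.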
HPGD block: blocks human HPGD enzyme activity; P15428; purified HPGD, NADH fluorescence kinetic, PGE2 substrate; Potency, µM, without a hit: at the top dose activity change, negative = inhibition, hits mostly inhibitors; 4.3% of 150,000 active; note: potency is the fitted concentration of half-maximal effect
Target sequence (P15428 whole entry, looked up): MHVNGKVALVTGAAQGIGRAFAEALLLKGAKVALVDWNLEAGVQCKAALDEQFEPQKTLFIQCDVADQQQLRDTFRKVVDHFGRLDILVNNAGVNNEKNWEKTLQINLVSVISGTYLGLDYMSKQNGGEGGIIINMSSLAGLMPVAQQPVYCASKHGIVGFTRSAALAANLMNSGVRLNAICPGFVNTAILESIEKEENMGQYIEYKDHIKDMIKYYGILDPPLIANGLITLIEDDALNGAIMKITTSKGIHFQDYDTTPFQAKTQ
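NADH formation kinetics: reaction with 30 uM PGE2 and 1 mM NAD+ (final), 20 nM enzyme, Tris-HCl pH 8 with Tween 20, after 15 min compound preincubation at room temperature. Fluorescence change, last versus first of five reads.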
PNC inhibitor: blocks assembly of the perinucleolar compartment; activity change (PNC), negative = inhibition, % at 10 µM; AID 2417; PC3M PTB-GFP, PNC prevalence imaging, 16 h; hits give low values; 3.1% of 140,000 active;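 active = readout at or below -70, meaning at least 70% loss of cells showing the perinucleolar compartment, a nuclear body marking cancer cells; inconclusive = readout between -30 and a set limit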;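 note: plate controls were DMSO wells for no effect and camptothecin positive control wells for full effect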
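Read-out is percentage of cells bearing a perinucleolar compartment, from automated 20x imaging of fixed, Hoechst-stained PC3M PTB-GFP cells. Cells were seeded 4 h, then exposed 16 h to compound (23 nl of library stock) in duplicate plates.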
Active calls of the source: *; ? = inconclusive; / = no result shown; [ ] = dose if it differs, or a comment. An excerpt weighted towards active compounds, which were near 10% of everything screened. Unless noted, calls come from the whole dose curve; as a rule, active = well fitted inhibition curve with a large enough effect (not every such curve was filed as active); inconclusive = small, poorly fitted or top-dose-only effect, or another doubt; inactive = no such curve, though single readings can be large or run the other way. Unless noted, % is set by controls: 0 for no effect and ±100 for the full control effect.

SMILES	Lamin A splicing	ALDH1A1 inh	IMPase cell inh	KinaseGlo FLuc	HPGD block	PNC inhibitor
Clc1ccc(OCc2nn3c(-c4ccco4)nnc3s2)cc1	?	22.4µM*	-1.7	-2.0%	?	?
CO[C@H]1COC(=O)C/C=C\[C@H](C)[C@@H](OC)COC(=O)C/C=C\[C@@H]1C	/	1.9%[13.5 µM]	/	/	/	/
COc1cccc(CNC(=O)Cc2c(C(=O)O)c(C)cn2C)c1	-1.5%[46 µM]	/	/	/	/	/
O=C(Nc1ccc(O)cc1)c1ccc2c(c1)C(=O)N(Cc1ccco1)C2=O	2.1%	14.1µM*	/	-0.9%	-8.9%	-14.7
COc1ccc(-n2nc3c(c2NC(=O)C2CC2)CS(=O)C3)cc1 (stereo not given)	4.2%	-2.6%	-13.6	-0.3%	-4.5%	-1.5
C=CCCCCCCCCCCC/C=C/C(O)COC(C)=O (stereo not given)	?	-5.3%	/	1.0%	-28.2%	/
COc1ccc(N2CC(NC(=O)c3cccs3)CC2=O)cc1OC (stereo not given)	-2.1%[46 µM]	/	/	/	/	/
CCN(CC)S(=O)(=O)c1cccc(C(=O)N/N=C/c2ccc(O)c(O)c2O)c1	-6.1%	8.91µM*	/	-1.2%	25.1µM*	12.2
COC(=O)C1=C(C)C(c2ccc(OC)cc2)NC(=O)N1 (stereo not given)	/	8.0%	/	-0.2%	/	/
COc1ccccc1C1C=C(c2ccc(C(C)C)cc2)Nc2nnnn21 (stereo not given)	-2.1%[46 µM]	/	/	/	/	/
CCCCn1c(-c2ccco2)n[nH]c1=S	?	?	/	0.8%	?	-0.8
CCOC(=O)C1CCCN(C(=O)c2cc3c(C)nc4ccccc4c3o2)C1 (stereo not given)	-11.1%	-11.4%	24.8	2.4%	-10.0%	?
O=C1C2CC=C(Cl)CC2C(=O)N1CCCCCCN1C(=O)C2CC=C(Cl)CC2C1=O (stereo not given)	-10.4%	22.4µM*	0.6	-0.9%	15.8µM*	?
CCOC(=O)c1ccc(NC(=O)C(=O)NCc2ccncc2)cc1	-2.8%	?	-3.0	8.7%	-27.7%	?
Cc1ccc(N2C(=O)SC(N(CC(=O)O)c3cccc(C)c3)C2=O)cc1 (stereo not given)	2.6%	?	-10.3	-4.9%	3.9%	14.8
CCN(CC)S(=O)(=O)c1ccc2c(c1)N(CC(=O)N1CCN(c3ccc(OC)cc3)CC1)C(=O)CO2	5.6%[46 µM]	/	/	/	/	/
CCN1C(=O)/C(=C\C=C2/C=CC=CN2CC)SC1=S	2.6%	25.1µM*	/	?	-3.7%	?
O=C(O)CSc1nc2c(cnn2-c2ccccc2)c(=O)n1-c1ccc(Br)cc1	-5.8%	-5.7%	/	-2.4%	14.1µM*	54.0
COc1nc(N/N=C/c2cc3c(cc2Br)OCO3)nc(N2CCOCC2)n1	-1.0%	7.94µM*	0.4	/	/	-22.0
CCCCC(CCCC)=N/N=C/c1c(O)n(CC)c2cc(C3=NNC(=O)CC3)ccc12	-4.6%	?	5.7	-2.2%	-24.4%	38.3
CCOC(=O)C(C(=O)OCC)C(C(=O)OCC)N1CCOCC1 (stereo not given)	?	28.2µM*	-5.4	-4.8%	22.4µM*	21.3
C=CCOc1c2ccc(C(=O)NCc3ccccc3OC)cc2nn1C	10.2%	?	4.0	2.2%	?	55.5
CN(C)c1ncc2nc(-c3ccccc3)c(=O)n(Cc3ccc(F)cc3)c2n1	11.0%	?	/	/	/	/
CCC(C)n1c(=N)c(C(=O)NCc2ccco2)cc2c(=O)n3cc(C)ccc3nc21 (stereo not given)	/	/	18.0	/	/	/
O=C(Nc1ccc2c(c1)ncn2-c1ccccc1)c1ccco1	-12.3%	?	-6.3	6.3%	31.6µM*	-21.2
SMILES	Lamin A splicing	ALDH1A1 inh	IMPase cell inh	KinaseGlo FLuc	HPGD block	PNC inhibitor
Cc1nc(N2CCC(C)CC2)c2c(C)c(C(=O)O)sc2n1	17.4%	-7.0%	?	-2.6%	20µM*	11.1
Cc1cc(C)cc(-n2c(C)cc(/C=N/NC(=O)c3ccncc3)c2C)c1	-7.9%[46 µM]	?	/	5.3%	/	/
O=C(Nc1ccc(F)cc1)C1CCN(c2nnnn2-c2ccccc2)CC1	-6.3%	14.1µM*	-1.1	-0.4%	-7.7%	-24.8
c1cncc(-c2cncnc2NCc2cccs2)c1	-4.3%	4.9%	/	/	/	/
Cc1ccc(C(=O)Nc2nnc(SCc3cc(=O)n4ccc(C)cc4n3)s2)cc1	1.8%[46 µM]	/	/	/	/	/
CC(C)OC(=O)CSc1nnc(-c2cnccn2)n1C	-5.9%	-14.1%	-9.5	-6.1%	-14.2%	-91.3*
